Screening results from PubChem.
Most compounds without a hit are left out; they make up all but 4.1% or so of the library.
DAX1 inh-1: NR0B1 (DAX1) inhibition. P51843. HEK293 Gal4-DAX1 luciferase reporter, luminescence. inhibition, % at 6.75 µM. 0.99% of 340,000 active. AID 504766;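 active = inhibition above the mean over all tested compounds plus 3 SD, cut at about 4.2% in these data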;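 also: inhibition shows as a rise in luminescence from relieved DAX1 repression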
Target sequence (P51843 207-470 limits assumed): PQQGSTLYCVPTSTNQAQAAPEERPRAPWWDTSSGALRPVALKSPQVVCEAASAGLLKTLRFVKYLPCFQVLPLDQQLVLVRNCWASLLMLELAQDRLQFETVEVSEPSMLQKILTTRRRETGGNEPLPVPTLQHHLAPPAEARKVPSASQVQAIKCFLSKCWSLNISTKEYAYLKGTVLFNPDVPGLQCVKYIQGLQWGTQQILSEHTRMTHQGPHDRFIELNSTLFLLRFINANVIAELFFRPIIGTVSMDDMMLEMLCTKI
hcDAF-12 act: activates DAF-12 receptor from parasite H. contortus; HEK293 hcDAF-12 lit1-tk-luc reporter, luminescence; 0% DMSO, 100% Δ7-dafachronic acid; activation, % at 6.8 µM; 1.4% of 370,000 active; AID 652067;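 active = activation above the mean of all tested compounds plus 3 SD, cut at about 5.5% in these data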
hgDAF12 agonist: agonists of H. glycines DAF-12 nuclear receptor. HEK293 GAL4-hgDAF12 UAS-luciferase reporter, agonist luminescence; normalized to butyrate control. activation, % at 6.8 µM. 1.8% of 370,000 active;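 active = activation above a cutoff set at the mean of all screened compounds plus 3 SD, cut at about 10% in these data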
ssDAF12 agonist: S. stercoralis DAF-12 activation, primary screen; HEK293 ssDAF-12/GRIP1 lit1-tk-luc reporter, luminescence; % of 3 µM dafachronic acid response; activation, % at 6.8 µM; 1% of 370,000 active; AID 652126;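 active = activation above the mean over all tested compounds plus 3 SD, cut at about 0.9% in these data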
DAX1 inh-2: DAX1 (NR0B1) inhibition, primary screen. HEK293T StAR-luciferase reporter, SF-1/DAX-1 repression relief. inhibition, % at 6.8 µM. 1.1% of 370,000 active. AID 652010;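 active = inhibition above the mean over all tested compounds plus 3 SD, cut at about 3.6% in these data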;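 also: higher inhibition means more luminescence from relief of DAX-1 repression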
Large screens that a line does not name were inactive.

COc1ccc(OCC(C)CN2CCC(C(O)(c3ccccc3)c3ccccc3)CC2)cc1 (stereo unspecified)	none (no result: DAX1 inh-1)
CCCCNc1cc(=O)n(C)c(=O)[nH]1	DAX1 inh-1 8.1
COC(=O)c1cc2c(c3c4cc(F)ccc4n(S(=O)(=O)c4ccc(C)cc4)c13)C(=O)N(C)C2	none (no result: DAX1 inh-1)
COc1ccc2nc(NNC(=O)C3COc4ccccc4O3)sc2c1 (stereo unspecified)	hcDAF-12 act 6.2, ssDAF12 agonist 1.3
CCOc1cc(C(=O)Nc2cccc(C(C)=O)c2)ccc1OCC(=O)N1CCCCC1	none
Cn1cc(C=O)c2ccccc21	ssDAF12 agonist 1.3
O=C(COC(=O)CCc1ccc(S(=O)(=O)N2CCOCC2)cc1)Nc1ccccc1[N+](=O)[O-]	hcDAF-12 act 5.6
O=C(CSc1nc(=O)n2ccccc2n1)NCCc1ccccc1	DAX1 inh-2 3.9
CCc1ccc(/C(C)=N/NC(=O)c2ccccn2)cc1	none
COc1ccc(Nc2nc3ccccc3n2C)cc1	DAX1 inh-1 6.4, hgDAF12 agonist 12
COc1ccccc1NC(=O)COc1ccc(Br)cc1CNCCCN1CCOCC1	none
Cc1ccc(C(=O)C=CC=Cc2ccccc2)cc1	DAX1 inh-1 4.5
CN(C)S(=O)(=O)c1ccc(C(=O)Nc2ccccn2)cc1	hgDAF12 agonist 11
Cn1c2ccccc2c2cc(C(=O)N3CCN(CCO)CC3)sc21	DAX1 inh-1 5.4
Cc1cc(Cl)ccc1NC(=O)/N=C1/NC(=O)CS1	ssDAF12 agonist 1.1 (no result: DAX1 inh-1)
CCN1CCN(C(=O)c2cc3c(=O)n(C)c4ccccc4c3n2C)CC1	DAX1 inh-1 5.8
Cn1c(-c2ccc(F)cc2)cc2onc(-c3c(F)cccc3Cl)c2c1=O	hgDAF12 agonist 11.1
NC(=O)c1c(N)[nH]c(C(=O)c2ccccc2)c1-c1ccc2c(c1)OCO2	none (no result: DAX1 inh-1)
COc1ccc(CC(=O)N/N=C/C=C/c2ccc3c(c2)OCO3)cc1OC	none (no result: DAX1 inh-1)
CC(=O)c1ccc(-c2nc3ccccc3n2C)o1	hgDAF12 agonist 11.4
COc1ccc(NC(=O)c2cc(C3CC3)on2)c(OC)c1	ssDAF12 agonist 1.1
CC1(C)C2CCC(CN)C1C2 (stereo unspecified)	DAX1 inh-1 5.3
CCCc1cc(=O)oc2cc(C)cc(OCC(=O)N3C[C@H]4C[C@@H](C3)c3cccc(=O)n3C4)c12	none (no result: DAX1 inh-1)
c1ccc2c(c1)CCCN2Cc1nnnn1CC1CCCO1 (stereo unspecified)	none
CCCCCCn1c(=O)n2n(c1=O)C[C@]1(OC(=O)NC3CCCC3)CN(S(=O)(=O)c3ccc(C)cc3)C[C@]1(O)C2	none
O=C(CSC1CC(=O)N(c2ccc(C(=O)O)cc2)C1=O)Nc1ccc(Cl)cc1 (stereo unspecified)	DAX1 inh-1 6.5
O=[N+]([O-])c1ccc(Cl)c(S(=O)(=O)Nc2ccc3cn[nH]c3c2)c1	none
CCOc1ccc(C(=O)OCC(=O)Nc2ccc(SC(F)F)cc2)cc1OCC	none
COC(=O)[C@]12C[C@H](CC(=O)NCCCN3CCCC3=O)C(=O)N(Cc3cccc4ccccc34)C1=C[C@H](C1CCCC1)O[C@@H]2C	none (no result: DAX1 inh-1)
Cc1cc2c(cc1C)/C(=N/NC(=O)c1ccccn1)CCC2	hgDAF12 agonist 11 (no result: DAX1 inh-1)
COc1ccc(C)cc1NC(=O)C1CC1c1ccccc1 (stereo unspecified)	none
Cc1ccc(N/C(=C\C(=O)c2ccccc2)C(=O)O)cc1	hgDAF12 agonist 10.5, ssDAF12 agonist 1.1, DAX1 inh-2 4.3
CC1=C(C(=O)NCCN2CCOCC2)C2(CCC(C)CC2)OC1=O (stereo unspecified)	none
CC(C)(C)N1CCC1CN (stereo unspecified)	none
CCCOc1ccc(C(=O)CCNc2cccc(Cl)c2)cc1	ssDAF12 agonist 1.4
O=C(NC1CCN(Cc2ccccc2)CC1)C1CCCN(c2nnc(-n3cccc3)s2)C1 (stereo unspecified)	hgDAF12 agonist 11
Cn1c(CNc2nc3ccccc3n2C)nc2ccccc21	hgDAF12 agonist 11
COc1ccc(-n2c(COc3ccc(C)cc3)nnc2SCC(=O)c2ccc(-c3ccccc3)cc2)cc1	none (no result: DAX1 inh-1)
COCCNC(=O)c1c(N)[nH]c(C(=O)c2ccc(Br)cc2)c1-c1ccc(Br)cc1	none (no result: DAX1 inh-1)
COc1cccc(-c2nc(NCc3cccnc3)c3ccccc3n2)c1O	hcDAF-12 act 5.9
C/C(CC(=O)Nc1ccc(F)cc1)=N\NC(=O)c1ccccn1	hgDAF12 agonist 11
O=C(O)c1ccc2c(c1)S(=O)(=O)N=C1CCCCCN12	DAX1 inh-1 5.1
O=C(NCCc1ccc(Cl)cc1)C1CCCN1C(=O)Nc1ccc(F)cc1 (stereo unspecified)	none
